Rows were chosen to be rich in hits. Some 2.3% of all compounds tested hit in one or more screens of this group.
M1 antag = human M1 muscarinic receptor antagonists, primary screen, CHO-K1 cells, Fluo-8 calcium fluorescence, 1536-well; Muscarinic acetylcholine receptor M1 (Homo sapiens), P11229; CHO-K1 hM1, ACh EC80 antagonist; inhibition, % at 3 µM; 360,000 compounds, 1.3% hits;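 active = percent inhibition above its own plate's cutoff, namely the mean of that plate's compound wells plus 3 SD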;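 also: peak over basal fluorescence ratio during 140 s after agonist addition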
Target sequence (P11229 whole entry, looked up): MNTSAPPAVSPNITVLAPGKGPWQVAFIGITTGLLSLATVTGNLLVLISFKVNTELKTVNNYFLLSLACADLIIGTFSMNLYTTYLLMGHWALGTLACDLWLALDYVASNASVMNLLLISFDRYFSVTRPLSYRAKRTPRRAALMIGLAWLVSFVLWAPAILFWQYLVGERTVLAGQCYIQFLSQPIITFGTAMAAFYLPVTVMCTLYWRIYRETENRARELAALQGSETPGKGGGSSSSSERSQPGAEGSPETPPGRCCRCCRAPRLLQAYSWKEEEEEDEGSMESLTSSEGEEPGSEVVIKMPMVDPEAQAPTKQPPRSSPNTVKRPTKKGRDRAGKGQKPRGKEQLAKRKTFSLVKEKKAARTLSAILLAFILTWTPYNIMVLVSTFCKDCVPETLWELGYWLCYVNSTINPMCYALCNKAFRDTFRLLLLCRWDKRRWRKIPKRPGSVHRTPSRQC
CHO-K1 Ca ag = counter-screen for M1 agonists: effect in parental CHO-K1 cells | Fluo-8 calcium fluorescence; scaled to maximal ATP response, vehicle zero | activation, % at 3 µM | 360,000 compounds, 0.48% hits | AID 602248, 2012; in the data active = activation above about 15%;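 also: untransfected CHO-K1 host cells lacking M1 receptor as counterscreen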
CHO-K1 Ca antag = M1 antagonist counterscreen hit in parental CHO-K1 cells; 360,000 compounds, 0.6% hits; AID 602250; inhibition, % at 3 µM; ATP-induced calcium, Fluo-8 fluorescence;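 active = inhibition above a per-plate cutoff, the plate's mean sample inhibition plus 3 SD, cut at about 24% in these data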
CHRM1 agonist = human M1 muscarinic receptor agonists, primary screen, Fluo-8 calcium fluorescence, CHO-K1 cells, HTS. activation, % at 3 µM. 360,000 compounds, 0.33% hits. AID 588814, 2011. CHO-K1 hM1, agonist mode; 0% DMSO, 100% acetylcholine EC100. Muscarinic acetylcholine receptor M1 (Homo sapiens), P11229;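 active = activation above the run's mean compound activation plus 3 SD, cut at about 16% in these data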;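 also: peak over basal fluorescence ratio within a 140 s kinetic read after compound addition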
CHO-K1 Ca PAM = nonselective calcium activators in parental CHO-K1 cells, primary screen, counter-screen for M1 PAM project, cell-based, Fluo-8 calcium fluorescence, full deck, 1536-well; ATP EC20; 0% at ATP EC20, 100% at ATP max; activation, % at 3 µM; 360,000 compounds, 0.02% hits; AID 602247, 2012;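 active = activation above the run cutoff, the mean activation of all test compounds plus 3 SD, cut at about 40% in these data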;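 also: peak over basal fluorescence ratio in a 140 s read after ATP addition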
M1 PAM = human M1 muscarinic receptor positive allosteric modulators, primary screen, CHO-K1 cells, Fluo-8 calcium fluorescence, 1536-well. CHO-K1 hM1, ACh EC20; 0% = ACh EC20, 100% = maximal ACh. activation, % at 3 µM. 360,000 compounds, 0.088% hits; in the data active = activation above about 19%, passing the limit was not always enough
A number is an active result; 0 = inactive.

SMILES | M1 antag | CHO-K1 Ca ag | CHO-K1 Ca antag | CHRM1 agonist | CHO-K1 Ca PAM | M1 PAM
CCc1ccc(OC)c(S(=O)(=O)Nc2ccc(Cc3ccncc3)cc2)c1 | 36 | 15 | 0 | 0 | 0 | 0
CCC1(c2ccccc2)NC(=O)N(CC(=O)Nc2ccccc2N2CCCCC2)C1=O (centres undefined) | 0 | 38.1 | 0 | 36.9 | 0 | 0
COc1cccc(Nc2ncnc3ccc(Br)cc23)c1 | 0 | 0 | 0 | 0 | 0 | 0
COc1cc(C)ccc1OCc1cc(C(=O)N2CCC(c3ccc(F)cc3)C2)no1 (centres undefined) | 0 | 0 | 0 | 0 | 0 | 0
CCC(Oc1ccc(C)cc1)C(=O)Nc1ccc(S(=O)(=O)Nc2nccs2)cc1 (centres undefined) | 0 | 0 | 0 | 19 | 0 | 0
CN(C)S(=O)(=O)c1cccc(COC(=O)c2cnccn2)c1 | 0 | 0 | 0 | 0 | 0 | 0
CCOC(=O)N1CCN(C(=O)Cc2c(C(=O)O)n(C)c3ccccc23)CC1 | 0 | 0 | 0 | 27.5 | 0 | 0
CCn1nc(C)c(CNC(=O)C2CCC(=O)N(Cc3ccc(Cl)cc3)C2)c1C (centres undefined) | 0 | 0 | 0 | 0 | 0 | 0
CCCc1cc(=O)oc2cc(C)cc(OCC(=O)N3C[C@H]4C[C@@H](C3)c3cccc(=O)n3C4)c12 | 0 | 0 | 0 | 0 | 0 | 0
COc1cccc(CN2CCN(Cc3cc(OC)c(OC)c(OC)c3)CC2)c1OC | 0 | 0 | 0 | 0 | 0 | 0
Oc1ccc(Br)cc1-c1cc(-c2ccccc2F)[nH]n1 | 0 | 0 | 26 | 0 | 0 | 0
Cc1ccc(CN/C=C/C(=O)c2ccc(Br)cc2)cc1 | 0 | 0 | 0 | 0 | 0 | 0
C/C(=N\Nc1ccccn1)c1ccc(OC(F)F)cc1 | 0 | 16.7 | 0 | 0 | 0 | 0
Cc1cccc(NC(=S)NNc2cccc(Cl)c2)c1 | 0 | 0 | 0 | 0 | 0 | 0
O=C(N/N=C/c1ccncc1)c1ccc(OCc2ccccc2)cc1 | 0 | 0 | 0 | 21 | 0 | 0
Cc1nn(-c2ccccc2)c(C)c1NC(=O)COc1cc(F)ccc1[N+](=O)[O-] | 0 | 17.7 | 0 | 0 | 0 | 0
CSc1cccc(NC(=S)N(CCCN2CCCC2)Cc2cccs2)c1 | 36 | 0 | 0 | 0 | 0 | 0
O=[N+]([O-])c1ccc2cn[nH]c2c1 | 0 | 0 | 35 | 0 | 0 | 0
COc1ccc(CCC(=O)OCC(=O)c2ccc(C)cc2)cc1 | 0 | 0 | 0 | 0 | 0 | 0
Cc1cc(C(=O)CN2C(=O)NC(C)(c3ccc(F)c(F)c3)C2=O)c(C)n1C1CC1 (centres undefined) | 0 | 0 | 0 | 22.1 | 0 | 0
COc1ccc(CNc2ncnc3c2[nH]c2ccccc23)cc1 | 37 | 19 | 0 | 0 | 0 | 0
Cc1cc(C(=O)COc2ccc(-c3nnco3)cc2)c(C)n1Cc1ccccc1 | 0 | 0 | 0 | 0 | 0 | 0
CCCCN(C(=O)c1c(-c2ccccc2)noc1C)c1c(N)n(CCC)c(=O)[nH]c1=O | 0 | 0 | 0 | 0 | 0 | 0
CCOC(=O)N1CCN(C2=Nc3cccc4cccc2c34)CC1 | 84 | 0 | 0 | 0 | 0 | 0
Cc1cc(C)c(S(=O)(=O)N2CCCCC2)c(C)c1N(C)S(=O)(=O)c1ccc(Cl)cc1 | 0 | 0 | 0 | 0 | 0 | 0
SMILES | M1 antag | CHO-K1 Ca ag | CHO-K1 Ca antag | CHRM1 agonist | CHO-K1 Ca PAM | M1 PAM
Cn1c(=O)c([N+](=O)[O-])c(NCCCn2ccnc2)c2ccccc21 | 0 | 15 | 0 | 0 | 0 | 0
COc1ccc(N(CC(=O)Nc2ccc(OC)cc2OC)S(=O)(=O)c2ccccc2)cc1 | 0 | 0 | 0 | 0 | 0 | 0
Cc1cc(/C=N/NC(=O)c2ccc(O)cc2)c(C)n1C1CC1 | 0 | 0 | 28 | 0 | 0 | 0
Cc1ccc(-n2c(-c3ccc(Br)cc3)c[n+]3c2CCc2ccc4cccnc4c2-3)cc1 | 91 | 0 | 0 | 0 | 0 | 0
CCCCn1nnnc1C(c1ccnc2ccccc12)N1CCN(C/C=C/c2ccccc2)CC1 (centres undefined) | 80 | 0 | 0 | 0 | 0 | 0
CC(C)(C#CC(O)(c1ccccc1)c1ccccc1)N1CCCCC1 | 92.9 | 0 | 0 | 0 | 0 | 0
Cc1ccc2[nH]c(C(=O)N3CCCCC3)cc2c1 | 0 | 0 | 0 | 0 | 0 | 0

Compound activity (PubChem BioAssay)
